Laboratory results as given in PubChem BioAssay (NCATS).
Values without a mark were called inactive. Records with an inconclusive call do not appear. Activity calls are given as the source filed them. Unless noted, the call rests on the fitted dose curve; in most records, active means well fitted curve in either direction with a large enough effect (not every such curve was filed as active); inconclusive means small, poorly fitted or top-dose-only effect, or another doubt; inactive means flat fitted curve, though single readings scatter.

Assays:
[1] = target: Lysosomal acid glucosylceramidase (Homo sapiens) (UniProt P04062); experiment: Glucocerebrosidase-p2 (AID 348; in the data active means potency below about 10 µM; further: potency means the concentration at half of the fitted maximal effect); settings: purified GBA, blue fluorogenic substrate, 40 min
Chain of Lysosomal acid glucosylceramidase (Homo sapiens) (P04062 whole entry, looked up): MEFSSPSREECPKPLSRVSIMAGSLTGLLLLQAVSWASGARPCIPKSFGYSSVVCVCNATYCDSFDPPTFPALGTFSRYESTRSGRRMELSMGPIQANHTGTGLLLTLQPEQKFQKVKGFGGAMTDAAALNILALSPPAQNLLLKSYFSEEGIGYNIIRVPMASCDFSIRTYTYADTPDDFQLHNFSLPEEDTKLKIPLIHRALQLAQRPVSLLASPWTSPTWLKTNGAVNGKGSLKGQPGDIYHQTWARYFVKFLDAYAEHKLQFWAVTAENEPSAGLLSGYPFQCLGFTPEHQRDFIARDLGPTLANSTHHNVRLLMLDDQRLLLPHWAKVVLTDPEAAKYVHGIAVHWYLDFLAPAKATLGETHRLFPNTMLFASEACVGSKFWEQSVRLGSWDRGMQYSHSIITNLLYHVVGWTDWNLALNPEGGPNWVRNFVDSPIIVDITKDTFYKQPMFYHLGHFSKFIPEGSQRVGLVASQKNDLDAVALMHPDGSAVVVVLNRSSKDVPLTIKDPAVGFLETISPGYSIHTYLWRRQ
Outline: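 Normal human glucocerebrosidase (0.2 nM) with blue fluorogenic substrate (80 uM final) in citrate/phosphate pH 5.9 with 10mM sodium taurocholate, 0.01% tween-20; 40 min RT, NaOH/glycine stop; fluorescence Ex 365/Em 440; AC50 from a titration from 0.6 nM upwards.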

[2] = AP1 Signaling Pathway (AID 357); settings: ME-180 AP-1-bla reporter, EGF-induced, beta-lactamase ratio, 5 h; at 7.69 µM (top of the series) unless noted; further: on the % scale 0 is the no-effect control and ±100 the full control effect
Outline: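 AP-1-bla ME-180 cells with beta-lactamase reporter under AP-1 response element, stimulated with EC50 EGF; compounds titrated, 5 hours at 37 degrees Celsius. CCF4 read at 460/530 nm ratio; positive and negative modulators judged by AC50.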

[3] = target: Cytochrome P450 1A2 (Homo sapiens) (UniProt P05177); experiment: p450-cyp1a2 (AID 410; calls by dose curve; further: potency means the concentration at half of the fitted maximal effect;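 on activity change, negative = inhibition: -100% = full effect of reference inhibitor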); settings: recombinant CYP1A2, luciferin-ME demethylation, luminescence; series mostly up to 11.4 µM
Chain of Cytochrome P450 1A2 (Homo sapiens) (P05177 whole entry, looked up): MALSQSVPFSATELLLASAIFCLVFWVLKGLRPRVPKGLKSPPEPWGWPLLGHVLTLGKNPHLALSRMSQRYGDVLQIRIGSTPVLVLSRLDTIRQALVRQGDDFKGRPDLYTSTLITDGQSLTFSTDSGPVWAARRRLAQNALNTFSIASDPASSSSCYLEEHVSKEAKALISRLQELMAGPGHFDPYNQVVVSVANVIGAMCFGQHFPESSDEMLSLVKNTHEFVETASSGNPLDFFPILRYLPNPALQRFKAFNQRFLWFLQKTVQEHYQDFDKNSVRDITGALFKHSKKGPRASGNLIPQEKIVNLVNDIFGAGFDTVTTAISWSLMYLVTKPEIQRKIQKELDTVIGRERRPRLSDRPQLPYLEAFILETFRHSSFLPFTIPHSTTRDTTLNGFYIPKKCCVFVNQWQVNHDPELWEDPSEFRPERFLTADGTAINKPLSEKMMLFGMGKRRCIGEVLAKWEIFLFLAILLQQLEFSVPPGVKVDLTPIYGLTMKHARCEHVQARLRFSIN
Outline: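 Read-out is luminescence from luciferin produced by CYP1A2 demethylation of Luciferin-ME (100uM, at Km). Detection reagent stopped the 60 min NADPH-dependent reaction; signals were normalized to 57 uM furafylline.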

[4] = NFAT Signaling Pathway (AID 444); settings: Jurkat NFAT-bla M1, carbachol, beta-lactamase ratio, 5 h; at 7.69 µM (top of the series) unless noted;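 further: carbachol stimulus at about its EC50 of 1 µM final; on the % scale 0 is the no-effect control and ±100 the full control effect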
Outline: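 Jurkat cells with NFAT-driven β-lactamase reporter and co-expressed M1 receptor, stimulated with carbachol (final 1 uM, ~EC50), compound titration, 5 h at 37 °C. CCF4 loaded 1 h at RT; 460/530 nm ratio gave %activity and AC50.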

[5] = Stat Signaling Pathway (AID 446); settings: ME-180 (cervical carcinoma) SIE beta-lactamase reporter, IL-6 stimulated, 5 h; at 7.69 µM (top of the series) unless noted;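 further: ME-180 cervical cancer cells given 40 pM IL-6 alongside compound; SIE-controlled beta-lactamase reporter measured as 460/530 nm FRET emission ratio; on the % scale 0 is the no-effect control and ±100 the full control effect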
Outline: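 FRET read-out (405 nm excitation, 460/530 nm emission) of a beta-lactamase reporter under a STAT-inducible element in ME-180 cervical carcinoma cells. Cells with compound receive 40 pM IL-6 for 5 h. Values are normalised to AC90 stimulation and AC90 JAK-inhibitor controls.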

[6] = target: Glucocorticoid receptor (Homo sapiens) (UniProt P04150); experiment: GR-GFP Redistribution (AID 450;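 active means compounds whose dose series gives a full or clear partial fitted curve of increased nuclear translocation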; further: potency means the concentration at half of the fitted maximal effect); settings: U2OS GR-GFP nuclear translocation, laser cytometry, 2 h
Chain of Glucocorticoid receptor (Homo sapiens) (P04150 whole entry, looked up, the tested form may be a part): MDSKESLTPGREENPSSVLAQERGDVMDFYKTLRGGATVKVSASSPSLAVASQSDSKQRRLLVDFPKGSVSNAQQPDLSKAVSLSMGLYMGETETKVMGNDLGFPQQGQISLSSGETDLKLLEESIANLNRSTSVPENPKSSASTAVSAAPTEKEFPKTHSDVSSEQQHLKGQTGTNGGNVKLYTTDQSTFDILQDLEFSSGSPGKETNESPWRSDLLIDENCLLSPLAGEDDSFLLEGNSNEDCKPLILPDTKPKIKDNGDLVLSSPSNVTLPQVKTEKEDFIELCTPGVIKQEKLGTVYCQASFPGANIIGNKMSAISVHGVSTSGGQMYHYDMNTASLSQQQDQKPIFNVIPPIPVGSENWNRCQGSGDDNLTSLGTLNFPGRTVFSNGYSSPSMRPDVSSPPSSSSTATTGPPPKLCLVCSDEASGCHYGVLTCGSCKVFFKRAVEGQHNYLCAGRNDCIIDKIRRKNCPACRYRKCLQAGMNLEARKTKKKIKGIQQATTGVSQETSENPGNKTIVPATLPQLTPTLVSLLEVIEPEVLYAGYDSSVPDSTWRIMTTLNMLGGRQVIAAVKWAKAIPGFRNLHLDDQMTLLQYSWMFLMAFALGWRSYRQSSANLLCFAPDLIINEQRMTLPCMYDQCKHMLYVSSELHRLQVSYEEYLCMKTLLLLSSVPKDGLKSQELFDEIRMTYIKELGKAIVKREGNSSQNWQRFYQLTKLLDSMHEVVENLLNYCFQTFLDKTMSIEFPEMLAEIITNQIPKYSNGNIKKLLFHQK

[7] = target: Glucocorticoid receptor (Homo sapiens) (UniProt P04150); experiment: GR-EFC Redistribution (AID 451; calls by dose curve; further: potency means the concentration at half of the fitted maximal effect); settings: CHO-K1 GR-EFC translocation, beta-gal luminescence, 2 h
Outline: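 CHO-K1 cells expressing nuclear EA and GR-ED fragments of b-gal; compounds titrated up to 46 uM final, 2 h at 37 C. GR nuclear translocation read as complemented b-gal luminescence after 1 h RT detection.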

[8] = target: Mitogen-activated protein kinase 10 (Mus musculus) (UniProt Q61831); experiment: JNK3 AlphaScreen Assay (AID 530); settings: JNK3 lysate, c-Jun phosphorylation; series mostly up to 11.4 µM;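 further: kinase came from lysate of stimulated human HepG2 cells; signal reports phosphorylation of biotinylated GST-cJun 1-79 at Ser73 with 10 µM ATP; on the % scale 0 is the no-effect control and ±100 the full control effect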
Outline: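 HepG2 lysate (IL-1b/TNFa pre-activated) + biotin-GST-cJun 1-79 + anti-pSer73 cJun; cpd titration, 15 min RT; ATP 10 uM start; Tris pH 7.6, MgCl2, DTT, vanadate; beads in EDTA buffer; AlphaScreen.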

[9] = target: 3',5'-cyclic-AMP phosphodiesterase 4B (Homo sapiens) (UniProt Q07343); experiment: qHTS Assay for Inhibitors of PDE-IV (AID 607; active means well fitted activation curve with a large enough effect in the main read-out, with a control signal flat, not every such curve was filed as active; further: % of control where 0% means no effect); settings: HEK293 ACTOne CNG channel cells, membrane potential fluorescence; series mostly up to 22.9 µM
Chain of 3',5'-cyclic-AMP phosphodiesterase 4B (Homo sapiens) (Q07343 whole entry, looked up): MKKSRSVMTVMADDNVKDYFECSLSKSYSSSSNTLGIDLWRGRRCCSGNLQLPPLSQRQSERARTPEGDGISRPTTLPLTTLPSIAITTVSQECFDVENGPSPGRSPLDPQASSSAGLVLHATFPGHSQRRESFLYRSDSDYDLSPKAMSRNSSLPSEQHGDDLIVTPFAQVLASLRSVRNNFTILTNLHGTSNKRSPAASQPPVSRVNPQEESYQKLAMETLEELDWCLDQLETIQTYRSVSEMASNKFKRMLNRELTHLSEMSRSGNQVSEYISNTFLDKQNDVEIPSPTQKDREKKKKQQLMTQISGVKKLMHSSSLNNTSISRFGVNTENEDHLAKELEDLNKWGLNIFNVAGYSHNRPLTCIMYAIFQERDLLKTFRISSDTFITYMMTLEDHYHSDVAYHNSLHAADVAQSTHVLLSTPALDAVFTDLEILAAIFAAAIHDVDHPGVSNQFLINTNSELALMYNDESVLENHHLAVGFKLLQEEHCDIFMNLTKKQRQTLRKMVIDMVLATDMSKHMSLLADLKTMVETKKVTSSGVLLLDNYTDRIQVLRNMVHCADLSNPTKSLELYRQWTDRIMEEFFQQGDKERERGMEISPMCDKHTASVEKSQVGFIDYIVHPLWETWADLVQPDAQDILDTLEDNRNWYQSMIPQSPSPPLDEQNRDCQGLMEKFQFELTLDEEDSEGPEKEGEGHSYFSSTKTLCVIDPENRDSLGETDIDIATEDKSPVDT
Outline: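 Cell-based read-out of cAMP via a modified cyclic nucleotide-gated channel and membrane potential dye (535/590 nm) in HEK293 cells expressing PDE4 endogenously. Compounds tested up to 22.9 uM final; 100 uM RO 20-1724 reference.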

Compound: CCOC(=O)CCCN
- Potency [1]: > 11.4 µM
- activity change, negative = inhibition [2]: -4.22%
- Potency [3]: 6.31 µM (active)
- activity change, negative = inhibition [4]: 2.34%
- activity, negative = inhibition [5]: 8.34%
- Potency [6]: > 46 µM
- Potency [7]: > 9.22 µM
- Potency [8]: inactive
- Potency [9]: inactive

Compound: Nc1cc(S(=O)(=O)O)cc2ccc(S(=O)(=O)O)cc12
- Potency [1]: > 11.4 µM
- activity change, negative = inhibition [2]: 1.79%
- activity change, negative = inhibition [3]: -18.1% [at 2.29 µM]
- activity change, negative = inhibition [4]: 2.43%
- activity, negative = inhibition [5]: -1.78%
- Potency [6]: > 46 µM
- Potency [7]: > 9.22 µM
- Potency [8]: inactive
- Potency [9]: inactive

Compound: Oc1c(Cl)cc(CN(Cc2cc(Cl)c(O)c(Cl)c2)C2CCCCC2)cc1Cl
- Potency [1]: > 11.4 µM
- activity change, negative = inhibition [2]: 4.05%
- activity change, negative = inhibition [3]: 11.3% [at 2.29 µM]
- activity change, negative = inhibition [4]: 1.82%
- activity, negative = inhibition [5]: -25.8%
- Potency [6]: > 46 µM
- Potency [7]: > 9.22 µM
- Potency [8]: inactive
- Potency [9]: inactive

Compound: Nc1ccccc1CCCC(=O)O
- Potency [1]: > 11.4 µM
- activity change, negative = inhibition [2]: -5.22%
- Potency [3]: inactive
- activity change, negative = inhibition [4]: 0.568%
- activity, negative = inhibition [5]: 4.31%
- Potency [6]: > 46 µM
- Potency [7]: > 9.22 µM
- Potency [8]: inactive
- Potency [9]: inactive

Compound: O=C(O)c1ccc(C(=O)c2ccccc2C(=O)O)cc1C(=O)O
- Potency [1]: > 11.4 µM
- activity change, negative = inhibition [2]: -15.3%
- Potency [3]: inactive
- activity change, negative = inhibition [4]: 20.9%
- activity, negative = inhibition [5]: -1.86%
- Potency [6]: > 46 µM
- Potency [7]: > 9.22 µM
- Potency [8]: inactive
- Potency [9]: inactive

Compound: Cc1c(C)c(C)c(CC2(C)CSC2)c(CC2(C)CSC2)c1C
- Potency [1]: > 11.4 µM
- activity change, negative = inhibition [2]: 10.3%
- Potency [3]: inactive
- activity change, negative = inhibition [4]: 0.756%
- activity, negative = inhibition [5]: 6.86%
- Potency [6]: > 46 µM
- Potency [7]: > 9.22 µM
- Potency [8]: inactive
- Potency [9]: inactive
